Assay outcomes from PubChem.
In the library only some 7.9% were active in any assay of this set; here they are far more common.
FMDV inh: foot and mouth disease virus antiviral activity. FMDV antiviral cell-based qHTS. Potency, µM (series often up to 57.9 µM), hits mostly inhibitors. 410,000 compounds, 1.2% hits. AID 1159524; calls by dose curve; tested in HEK293T cells; further: read-out not given here; nearly all actives have a fitted effect of over 45% in size
LASV entry inh: blocks Lassa virus binding to or entry into cells; Potency, µM (doses to about 37.9 µM), most hits filed as inhibitors; AID 540256; 300,000 compounds, 1.2% hits; Lassa virus pseudotype entry inhibition, cell reporter; calls by dose curve; tested in HEK293 cells; further: nearly all actives have a fitted effect of over 50% in size
HCMV inh: blocks human cytomegalovirus replication. activity change, negative = inhibition, % at 57.5 µM. 410,000 compounds, 4.5% hits. HFF cells, HCMV-luciferase reporter, 72 h; hits give low values; in the data active means activity change below about -60%; inconclusive means no clear call, values can overlap the other calls; inactive means above about -39%
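Two-dose cell screen: HFF monolayers treated with compounds and infected with luciferase-expressing HCMV at 1 PFU/cell, 72 h at 37C, then lysed for luciferase measurement.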
MARV entry inh: blocks Marburg virus binding to or entry into cells; Marburg virus pseudotyped entry inhibition, cell reporter; Potency, µM (doses to about 37.8 µM), most hits filed as inhibitors; 300,000 compounds, 1.8% hits; calls by dose curve; tested in HEK293 cells
HCV inh: HCV inhibition; Huh7.5.1 HCVcc-Cre infection, luciferase reporter, 44 h; Potency, µM (titrated, usually from 41.8 µM), hits mostly inhibitors; 340,000 compounds, 3.4% hits; AID 651820; active means well fitted inhibition curve with a large enough effect; inconclusive means small, poorly fitted or top-dose-only effect, or another doubt; inactive means no such curve, though single readings can be large or run the other way
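Cells seeded at 1,000/well and cultured 4 h, then compounds added followed by HCVcc-Cre virus (~0.5 moi). After 44 h further culture, luciferase substrate was added, plates held 15 min at room temperature, and luminescence read for 15 sec.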
Of the large screens only hits and unclear results are named; the others gave an inactive call.

Cc1ccc(CN2C(=O)COCc3cc(-c4cccc(CO)c4)ccc32)cc1	none (no result: FMDV inh, LASV entry inh, MARV entry inh, HCV inh)
CC(=O)Nc1cccc(-c2csc(NCc3ccccc3)n2)c1	none (no result: LASV entry inh, MARV entry inh)
O=C(CC12CC3CC(CC(C3)C1)C2)N/N=C/c1ccc([N+](=O)[O-])o1	LASV entry inh 15.8µM, MARV entry inh inconclusive, HCV inh inconclusive
CCCCN=CN1c2ccccc2-n2cccc2C1c1ccc(CC)cc1 (centres undefined)	none (no result: FMDV inh, LASV entry inh, MARV entry inh, HCV inh)
Cc1ccc(-n2c(C)cc(C(=O)COc3c(CO)cc(F)cc3CO)c2C)cc1C	FMDV inh inconclusive, LASV entry inh inconclusive, HCMV inh -92, MARV entry inh inconclusive, HCV inh inconclusive
COC(=O)c1ccc(NC(=O)C2CCN(C(=O)c3cc(OC)c(OC)c(OC)c3)CC2)cc1	HCMV inh -101
O=C1c2cccc3c(N4CCCCC4)ccc(c23)C(=O)N1c1cccc(O)c1	HCMV inh -83.7, MARV entry inh inconclusive, HCV inh inconclusive (no result: LASV entry inh)
CCN(CC)S(=O)(=O)c1ccc(C(C)NC(=O)Cc2c[nH]c3ccccc23)cc1 (centres undefined)	LASV entry inh 2.6µM
COC(=O)c1c(N)[nH]c(C(=O)c2ccccc2)c1-c1ccccc1Br	none (no result: LASV entry inh, MARV entry inh, HCV inh)
N=c1n(Cc2ccccc2)c2ccccc2n1CC(O)COc1ccc(Cl)cc1Cl (centres undefined)	FMDV inh 35.5µM, LASV entry inh inconclusive, HCMV inh -101.4, MARV entry inh inconclusive, HCV inh 11.2µM
O=C(NC1CC1)c1sc2ccccc2c1Cl	MARV entry inh inconclusive
O=C1[C@@H]2CC=C(Cl)C[C@H]2C(=O)N1CNc1ccccn1	none (no result: FMDV inh, LASV entry inh, HCMV inh, HCV inh)
CC(=O)c1cccc(NC(=O)/C=C/c2ccc([N+](=O)[O-])s2)c1	FMDV inh inconclusive, LASV entry inh 7.08µM, HCMV inh -95.9, MARV entry inh inconclusive, HCV inh inconclusive
COc1ccc(N2CCC(CNC(=S)Nc3c(C)cc(C)cc3C)C2)cc1 (centres undefined)	HCMV inh -70, HCV inh inconclusive (no result: LASV entry inh, MARV entry inh)
CN(CC(=O)Nc1cccc(F)c1)C(=O)CC1CCCCC1	none
C=CCn1c(C(C)C)nc2ccccc21	none
O=C(c1cc2c(c(-c3cccc(-c4ccncc4)c3)n1)[C@H](CCO)N(C(=O)c1ccc3c(c1)OCO3)C2)N1CCOCC1	none (no result: LASV entry inh, MARV entry inh, HCV inh)
CCOC(=O)N/N=C\c1ccc([N+](=O)[O-])o1	HCMV inh inconclusive, HCV inh inconclusive (no result: FMDV inh)
COc1ccc(CSCC(=O)N/N=C/c2ccc(OCC(=O)N3CCCCC3)cc2)cc1	none (no result: FMDV inh)
COCCn1c(SCC(=O)Nc2ncc(C)s2)nc2sc3c(c2c1=O)CCC3	HCV inh 2.2µM (no result: FMDV inh, LASV entry inh, HCMV inh, MARV entry inh)
CC[C@@H](C)CCCCC(=O)N[C@@H](CCNCS(=O)(=O)O)C(=O)N[C@H](C(=O)N[C@@H](CCNCS(=O)(=O)O)C(=O)N[C@H]1CCNC(=O)[C@H]([C@@H](C)O)NC(=O)[C@H](CCNCS(=O)(=O)O)NC(=O)[C@H](CCNCS(=O)(=O)O)NC(=O)[C@H](CC(C)C)NC(=O)[C@@H](CC(C)C)NC(=O)[C@H](CCNCS(=O)(=O)O)NC1=O)[C@@H](C)O	none (no result: LASV entry inh, HCMV inh, MARV entry inh, HCV inh)
CCOC(=O)N1CCC(Nc2ncnc3c2cnn3-c2ccc(C)cc2C)CC1	FMDV inh inconclusive, HCMV inh -93, HCV inh 7.1µM (no result: LASV entry inh, MARV entry inh)
CC(=O)Nc1ccc(-c2csc(Nc3ncccn3)n2)cc1	none (no result: LASV entry inh, MARV entry inh)
COc1cc(CN2CCCC(n3cc(C(=O)N4CCCCC4)nn3)C2)cc2c1OCO2 (centres undefined)	none (no result: LASV entry inh, HCMV inh, MARV entry inh, HCV inh)
CCOc1ccc(NC(=O)C(=O)NCC(c2cccnc2)N2CCc3ccccc32)cc1 (centres undefined)	FMDV inh 11µM, HCMV inh -66 (no result: MARV entry inh, HCV inh)
Cc1ccccc1CSCC(=O)Nc1ccccc1-c1ccccc1	MARV entry inh inconclusive
Cc1ccccc1S(=O)(=O)Oc1ccc2ccc(O)cc2c1	HCV inh 22.4µM (no result: LASV entry inh, MARV entry inh)
CC(=O)c1ccc(NC(=O)C(C)Sc2nnc(-c3ccncc3)n2C2CC2)cc1 (centres undefined)	HCMV inh -64, MARV entry inh inconclusive
Cc1cccnc1Nc1nc(-c2ccc(O)cc2O)cs1	MARV entry inh inconclusive
CCc1cc(SC#N)cc(C)c1NC(=O)CCl	LASV entry inh inconclusive, HCMV inh -96, MARV entry inh inconclusive, HCV inh inconclusive
CCCCNC(=O)c1nc2cc(C)c(C)cc2nc1-c1cccc(C(F)(F)F)c1	HCMV inh -94 (no result: FMDV inh, LASV entry inh, MARV entry inh, HCV inh)
CCCNc1nc2c(c(=O)n(C)c(=O)n2C)n1CCc1ccccc1	FMDV inh 14.1µM, LASV entry inh inconclusive, HCMV inh -64.7, MARV entry inh inconclusive, HCV inh 14.1µM
COCCCN1C(=O)C(CC(=O)NC(c2ccccc2)c2ccccc2)CC(C(=O)N(C(C)C)C(C)C)=C1C (centres undefined)	none (no result: LASV entry inh, MARV entry inh, HCV inh)
CC(C)c1onc(C(=O)N2CCN(c3ccccc3)CC2)c1[N+](=O)[O-]	FMDV inh inconclusive (no result: LASV entry inh, MARV entry inh)
COC(=O)c1ccc(CNC(=O)c2ccc(COc3ccccc3)cc2)cc1	none
COC(=O)c1[nH]c2ccccc2c1NC(=O)CN1CCN(c2cccc(Cl)c2)CC1	FMDV inh 14.1µM, HCMV inh inconclusive, MARV entry inh inconclusive, HCV inh inconclusive
Fc1cccc(Cl)c1Cn1nnc2c(NCc3ccncc3)ncnc21	FMDV inh inconclusive, LASV entry inh inconclusive, HCMV inh inconclusive, HCV inh 10µM
Cc1nc(N=Nc2cc(S(=O)(=O)O)c3cc([N+](=O)[O-])cc(S(=O)(=O)O)c3c2)c(COP(=O)(O)O)c(C=O)c1O	LASV entry inh inconclusive, MARV entry inh 20µM (no result: HCMV inh, HCV inh)
FC(F)Sc1ccc(NC(=S)NC2CCCCC2)cc1	HCV inh inconclusive
Cc1ccc2c(c1)-c1c(c(C(=O)NCCc3ccccc3)nn1C)CS2	LASV entry inh inconclusive (no result: MARV entry inh, HCV inh)
O=C(c1cc(COc2cccc(C(F)(F)F)c2)on1)N1CCCC1	none (no result: LASV entry inh, MARV entry inh, HCV inh)
Cc1cccc(C)c1OCc1cc(C(=O)N2CCC(c3ccncc3)CC2)no1	HCMV inh inconclusive, MARV entry inh inconclusive, HCV inh 7.9µM
Cc1ccc2nc(SCC(=O)N3CCOc4ccc(CN5C[C@@H](C)O[C@@H](C)C5)cc4C3)[nH]c2c1	none (no result: LASV entry inh, HCMV inh, MARV entry inh, HCV inh)
C(#Cc1ccccc1)C[N+]1(CC#Cc2cccc3ccccc23)CCCC1	FMDV inh inconclusive, LASV entry inh inconclusive, HCMV inh -100, HCV inh inconclusive
O=C(CNC(=O)c1cccs1)N=Nc1c(O)[nH]c2ccc([N+](=O)[O-])cc12	none (no result: LASV entry inh, MARV entry inh)
C#CC[N+]1(CC#Cc2ccccc2)CCCC1	none
COc1ccccc1C(=O)Nc1nnc(-c2ccco2)s1	MARV entry inh inconclusive (no result: FMDV inh)
COc1ccc(NC(=O)Cn2c(=O)n(-c3ccc(CC(=O)NCc4ccco4)cc3)c(=O)c3ccccc32)cc1	HCMV inh -62.7, HCV inh inconclusive (no result: LASV entry inh, MARV entry inh)
COc1ccc(OC)c(-c2ccnc(-n3ncc(C(=O)N(C)CCc4ccccn4)c3C)n2)c1	none (no result: LASV entry inh, HCMV inh, MARV entry inh, HCV inh)
